Common to all, as to assay: DAPPL (digital affinity profiling via proximity ligation, sequencing); 10 mM Tris-HCl pH 7.5, 50 mM NaCl, 1 mM DTT, 4% glycerol, room temperature, 30 min; GST-TFs on glutathione beads, 16-mer random dsDNA library, 0.1% formaldehyde crosslink after washing; high values mean tight binding
The target of one assay is T1, FLI1 (Homo sapiens, UniProt Q01543 1-452).
T1 sequence: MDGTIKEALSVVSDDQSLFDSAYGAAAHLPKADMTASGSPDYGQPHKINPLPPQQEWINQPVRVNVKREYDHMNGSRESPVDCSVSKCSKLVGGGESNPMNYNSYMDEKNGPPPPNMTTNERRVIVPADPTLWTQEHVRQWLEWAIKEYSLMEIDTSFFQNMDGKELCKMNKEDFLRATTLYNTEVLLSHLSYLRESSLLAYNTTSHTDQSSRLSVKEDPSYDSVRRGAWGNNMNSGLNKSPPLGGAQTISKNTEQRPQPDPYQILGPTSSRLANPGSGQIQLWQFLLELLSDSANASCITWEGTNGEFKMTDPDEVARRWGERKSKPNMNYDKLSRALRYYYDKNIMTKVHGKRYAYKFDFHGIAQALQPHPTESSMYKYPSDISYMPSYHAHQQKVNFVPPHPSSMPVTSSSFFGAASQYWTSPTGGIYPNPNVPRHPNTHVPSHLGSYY
The note with it: protein: recombinant; tags: N-terminal GST; dsDNA, one strand shown. The procedure, abridged:
(§1)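 Pools were built from human transcription factors expressed in yeast as GST fusions, captured on glutathione beads and DNA-barcoded, along with a tag-only sample. Incubation with 200 nmole of a 16-mer random double-stranded DNA library lasted 30 min at room temperature in Tris/NaCl/DTT/glycerol buffer, and was followed by washing, 0.1% formaldehyde crosslinking, proximity ligation, PCR amplification and Illumina NextSeq500 sequencing. Binding signal is the quotient of each hexamer's read frequency for a factor and its frequency for the tag-only sample.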

Another assay deals with T2, ELK1 (Homo sapiens, UniProt P19419 1-428).
T2 sequence: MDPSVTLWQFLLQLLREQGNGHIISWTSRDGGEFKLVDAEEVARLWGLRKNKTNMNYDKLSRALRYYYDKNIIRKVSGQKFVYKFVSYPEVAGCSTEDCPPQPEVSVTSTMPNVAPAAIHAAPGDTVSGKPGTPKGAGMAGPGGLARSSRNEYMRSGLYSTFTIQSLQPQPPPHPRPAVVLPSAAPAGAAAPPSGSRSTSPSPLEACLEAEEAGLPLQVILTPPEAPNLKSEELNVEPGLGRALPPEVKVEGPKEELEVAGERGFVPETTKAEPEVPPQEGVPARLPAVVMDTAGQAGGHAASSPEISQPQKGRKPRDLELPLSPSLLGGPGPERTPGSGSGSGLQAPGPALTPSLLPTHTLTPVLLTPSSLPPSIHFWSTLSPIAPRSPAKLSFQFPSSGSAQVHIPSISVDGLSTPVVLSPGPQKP
The note with it: protein: recombinant; tags: N-terminal GST; dsDNA, one strand shown. The procedure, abridged: as §1

A further assay addresses T3, GABPA (Homo sapiens, UniProt Q06546 1-454).
T3 sequence: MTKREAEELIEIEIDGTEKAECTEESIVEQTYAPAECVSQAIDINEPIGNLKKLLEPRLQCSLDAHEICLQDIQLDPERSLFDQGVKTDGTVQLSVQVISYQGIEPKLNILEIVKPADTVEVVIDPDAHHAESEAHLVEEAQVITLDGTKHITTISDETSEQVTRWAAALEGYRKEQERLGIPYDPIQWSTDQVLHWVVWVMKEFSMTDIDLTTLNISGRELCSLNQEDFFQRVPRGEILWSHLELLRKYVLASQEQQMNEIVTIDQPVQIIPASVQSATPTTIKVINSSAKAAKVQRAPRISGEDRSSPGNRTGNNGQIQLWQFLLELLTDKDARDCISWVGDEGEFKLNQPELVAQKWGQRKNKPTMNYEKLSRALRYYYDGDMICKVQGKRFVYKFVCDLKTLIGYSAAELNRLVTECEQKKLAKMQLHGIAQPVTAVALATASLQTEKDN
The note with it: protein: recombinant; tags: N-terminal GST; dsDNA, one strand shown. The procedure, abridged: as §1

The target in another assay is T4, ERG (Homo sapiens, UniProt P11308 1-479).
T4 sequence: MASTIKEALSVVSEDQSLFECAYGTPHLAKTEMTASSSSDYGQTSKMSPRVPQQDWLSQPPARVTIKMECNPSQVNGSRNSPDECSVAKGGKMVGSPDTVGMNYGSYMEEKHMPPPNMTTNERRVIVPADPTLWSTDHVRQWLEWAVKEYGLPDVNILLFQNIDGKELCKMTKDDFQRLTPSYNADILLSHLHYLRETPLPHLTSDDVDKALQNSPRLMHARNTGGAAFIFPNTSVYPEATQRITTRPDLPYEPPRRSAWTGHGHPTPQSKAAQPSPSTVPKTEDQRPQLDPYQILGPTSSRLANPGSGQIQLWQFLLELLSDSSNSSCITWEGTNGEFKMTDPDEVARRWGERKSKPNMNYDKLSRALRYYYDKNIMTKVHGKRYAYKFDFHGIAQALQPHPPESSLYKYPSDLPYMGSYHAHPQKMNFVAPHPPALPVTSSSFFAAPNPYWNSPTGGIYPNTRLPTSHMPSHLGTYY
The conditions noted are these: protein: recombinant; tags: N-terminal GST; dsDNA, one strand shown. The essentials: as §1

Another assay has as its target ELF1 (Homo sapiens, UniProt P32519 1-619). The conditions noted are these: protein: recombinant; tags: N-terminal GST; dsDNA, one strand shown. The essentials: as §1
Another assay concerns the target T5, EHF (Homo sapiens, UniProt Q9NZC4 1-300).
T5 sequence: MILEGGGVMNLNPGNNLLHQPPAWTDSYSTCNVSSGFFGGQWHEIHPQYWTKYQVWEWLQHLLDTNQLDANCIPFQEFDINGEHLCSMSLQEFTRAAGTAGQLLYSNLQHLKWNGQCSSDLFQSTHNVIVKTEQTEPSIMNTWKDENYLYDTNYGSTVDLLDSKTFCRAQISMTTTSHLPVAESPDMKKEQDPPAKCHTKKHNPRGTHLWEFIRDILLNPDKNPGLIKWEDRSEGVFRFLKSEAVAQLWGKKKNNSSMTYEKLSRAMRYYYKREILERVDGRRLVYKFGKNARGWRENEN
The note with it: protein: recombinant; tags: N-terminal GST; dsDNA, one strand shown. The essentials: as §1

A further assay has as its target SPI1 (Homo sapiens, UniProt P17947 1-270). The note with it: protein: recombinant; tags: N-terminal GST; dsDNA, one strand shown. The essentials: as §1
A further assay concerns the target SPIB (Homo sapiens, UniProt Q01892 1-262). The conditions noted are these: protein: recombinant; tags: N-terminal GST; dsDNA, one strand shown. The essentials: as §1
The target of a further assay is T6, ELK3 (Homo sapiens, UniProt P41970 1-407).
T6 sequence: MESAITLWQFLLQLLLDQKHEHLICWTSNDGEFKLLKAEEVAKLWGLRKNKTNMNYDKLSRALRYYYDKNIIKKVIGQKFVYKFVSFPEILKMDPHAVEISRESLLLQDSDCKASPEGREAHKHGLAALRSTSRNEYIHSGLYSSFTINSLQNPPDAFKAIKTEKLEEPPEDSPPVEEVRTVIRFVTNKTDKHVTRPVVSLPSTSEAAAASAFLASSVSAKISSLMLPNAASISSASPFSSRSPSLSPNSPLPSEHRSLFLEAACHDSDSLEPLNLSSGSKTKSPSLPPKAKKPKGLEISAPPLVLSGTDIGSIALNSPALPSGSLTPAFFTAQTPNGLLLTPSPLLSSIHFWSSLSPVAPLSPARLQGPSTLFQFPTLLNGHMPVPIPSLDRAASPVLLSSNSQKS
The note with it: protein: recombinant; tags: N-terminal GST; dsDNA, one strand shown. The procedure, abridged:
as §1

The target in another assay is T7, FEV (Homo sapiens, UniProt Q99581 1-238).
T7 sequence: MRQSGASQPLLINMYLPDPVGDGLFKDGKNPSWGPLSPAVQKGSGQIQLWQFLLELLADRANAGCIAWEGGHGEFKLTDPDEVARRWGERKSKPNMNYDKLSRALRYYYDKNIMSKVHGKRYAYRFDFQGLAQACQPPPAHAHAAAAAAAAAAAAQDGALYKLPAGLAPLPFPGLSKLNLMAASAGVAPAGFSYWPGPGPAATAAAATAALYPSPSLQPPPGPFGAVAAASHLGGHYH
The conditions noted are these: protein: recombinant; tags: N-terminal GST; dsDNA, one strand shown. The procedure, abridged: as §1

The target in another assay is ETV5 (Homo sapiens, UniProt P41161 1-510). The conditions noted are these: protein: recombinant; tags: N-terminal GST; dsDNA, one strand shown. The procedure, abridged: as §1
The target of the next assay is HSF1 (Homo sapiens, UniProt Q00613 1-529). The conditions noted are these: protein: recombinant; tags: N-terminal GST; chain copies: 3; dsDNA, one strand shown. The procedure, abridged:
as §1

Another assay addresses T8, SPIC (Homo sapiens, UniProt Q8N5J4 1-248).
T8 sequence: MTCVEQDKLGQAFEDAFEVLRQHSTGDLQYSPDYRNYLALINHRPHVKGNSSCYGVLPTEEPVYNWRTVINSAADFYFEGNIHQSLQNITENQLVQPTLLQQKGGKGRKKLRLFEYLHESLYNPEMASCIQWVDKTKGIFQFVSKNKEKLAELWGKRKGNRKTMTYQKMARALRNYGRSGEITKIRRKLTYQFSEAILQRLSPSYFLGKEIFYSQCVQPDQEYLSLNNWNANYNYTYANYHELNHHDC
The conditions noted are these: protein: recombinant; tags: N-terminal GST; dsDNA, one strand shown. The procedure, abridged:
as §1

For another assay, the target named is ELF4 (Homo sapiens, UniProt Q99607 1-663). The note with it: protein: recombinant; tags: N-terminal GST; dsDNA, one strand shown. The essentials:
as §1

The target in another assay is T9, ELK4 (Homo sapiens, UniProt P28324-2 1-405).
T9 sequence: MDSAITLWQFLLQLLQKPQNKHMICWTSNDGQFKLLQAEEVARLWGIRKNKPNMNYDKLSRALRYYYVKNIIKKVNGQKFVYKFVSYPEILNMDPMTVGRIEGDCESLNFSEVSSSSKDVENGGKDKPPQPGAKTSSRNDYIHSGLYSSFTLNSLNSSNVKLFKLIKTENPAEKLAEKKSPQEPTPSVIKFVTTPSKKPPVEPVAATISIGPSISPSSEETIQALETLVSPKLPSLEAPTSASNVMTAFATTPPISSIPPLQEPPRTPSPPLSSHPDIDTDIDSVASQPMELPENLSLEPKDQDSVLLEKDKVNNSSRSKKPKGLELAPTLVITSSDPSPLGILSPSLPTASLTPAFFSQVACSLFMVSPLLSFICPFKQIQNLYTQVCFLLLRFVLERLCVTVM
The conditions noted are these: protein: recombinant; tags: N-terminal GST; dsDNA, one strand shown. The essentials:
as §1

A further assay concerns the target T10, ETV2 (Homo sapiens, UniProt O00321 1-342).
T10 sequence: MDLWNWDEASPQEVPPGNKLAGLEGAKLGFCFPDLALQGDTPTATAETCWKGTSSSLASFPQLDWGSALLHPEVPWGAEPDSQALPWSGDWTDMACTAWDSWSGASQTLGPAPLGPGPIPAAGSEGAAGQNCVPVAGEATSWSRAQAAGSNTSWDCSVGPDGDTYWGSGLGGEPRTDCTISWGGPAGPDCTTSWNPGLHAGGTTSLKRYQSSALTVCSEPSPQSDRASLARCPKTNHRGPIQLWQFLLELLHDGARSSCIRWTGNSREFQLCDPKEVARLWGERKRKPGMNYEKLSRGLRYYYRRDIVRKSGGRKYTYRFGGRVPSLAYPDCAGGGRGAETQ
The conditions noted are these: protein: recombinant; tags: N-terminal GST; dsDNA, one strand shown. The essentials: as §1

The target in a further assay is T11, ELF3 (Homo sapiens, UniProt P78545 1-371).
T11 sequence: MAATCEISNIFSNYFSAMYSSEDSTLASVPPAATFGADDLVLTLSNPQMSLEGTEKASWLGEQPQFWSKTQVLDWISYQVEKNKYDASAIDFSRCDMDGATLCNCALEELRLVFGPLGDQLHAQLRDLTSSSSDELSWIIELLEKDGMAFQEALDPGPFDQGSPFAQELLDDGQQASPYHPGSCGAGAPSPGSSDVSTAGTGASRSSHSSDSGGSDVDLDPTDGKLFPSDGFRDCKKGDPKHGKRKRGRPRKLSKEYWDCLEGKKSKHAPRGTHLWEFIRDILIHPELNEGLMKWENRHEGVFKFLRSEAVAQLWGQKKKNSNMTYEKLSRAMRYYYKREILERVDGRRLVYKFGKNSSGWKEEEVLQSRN
The note with it: protein: recombinant; tags: N-terminal GST; dsDNA, one strand shown. The procedure, abridged: as §1

The next assay has as its target CRX (Homo sapiens, UniProt O43186 1-299). The conditions noted are these: protein: recombinant; tags: N-terminal GST; dsDNA, one strand shown. The procedure, abridged:
as §1

Another assay concerns the target ETV1 (Homo sapiens, UniProt P50549 1-477). The conditions noted are these: protein: recombinant; tags: N-terminal GST; dsDNA, one strand shown. The procedure, abridged: as §1

Sequence of HSF1 (Q00613 whole entry): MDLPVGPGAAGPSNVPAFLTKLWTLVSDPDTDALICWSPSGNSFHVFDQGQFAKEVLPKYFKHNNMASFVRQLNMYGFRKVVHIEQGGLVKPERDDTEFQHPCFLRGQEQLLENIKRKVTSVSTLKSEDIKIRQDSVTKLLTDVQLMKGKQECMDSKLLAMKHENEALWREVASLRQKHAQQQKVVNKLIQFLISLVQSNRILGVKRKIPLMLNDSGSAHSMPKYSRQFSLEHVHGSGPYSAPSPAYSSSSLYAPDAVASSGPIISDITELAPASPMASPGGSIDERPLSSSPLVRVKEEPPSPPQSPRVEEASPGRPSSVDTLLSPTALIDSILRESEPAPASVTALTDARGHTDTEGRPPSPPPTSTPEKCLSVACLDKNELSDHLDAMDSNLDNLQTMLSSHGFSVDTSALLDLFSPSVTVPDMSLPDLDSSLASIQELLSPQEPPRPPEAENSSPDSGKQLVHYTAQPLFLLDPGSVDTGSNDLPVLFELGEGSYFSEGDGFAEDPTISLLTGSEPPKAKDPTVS
Sequence of ETV5 (P41161 whole entry): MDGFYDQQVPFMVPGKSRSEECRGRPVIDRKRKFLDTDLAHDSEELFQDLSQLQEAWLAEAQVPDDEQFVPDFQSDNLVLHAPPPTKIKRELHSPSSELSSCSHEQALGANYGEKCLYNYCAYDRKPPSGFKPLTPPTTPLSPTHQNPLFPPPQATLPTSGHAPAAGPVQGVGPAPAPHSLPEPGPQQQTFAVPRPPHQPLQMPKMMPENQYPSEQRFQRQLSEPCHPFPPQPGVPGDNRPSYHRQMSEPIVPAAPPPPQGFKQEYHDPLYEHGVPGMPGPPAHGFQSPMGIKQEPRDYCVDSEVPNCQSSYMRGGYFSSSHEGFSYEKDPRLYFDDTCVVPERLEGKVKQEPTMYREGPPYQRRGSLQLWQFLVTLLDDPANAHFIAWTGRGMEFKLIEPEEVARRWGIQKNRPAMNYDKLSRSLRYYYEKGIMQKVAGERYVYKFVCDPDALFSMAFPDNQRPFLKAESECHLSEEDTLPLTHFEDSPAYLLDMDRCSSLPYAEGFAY
Sequence of ELF4 (Q99607 whole entry): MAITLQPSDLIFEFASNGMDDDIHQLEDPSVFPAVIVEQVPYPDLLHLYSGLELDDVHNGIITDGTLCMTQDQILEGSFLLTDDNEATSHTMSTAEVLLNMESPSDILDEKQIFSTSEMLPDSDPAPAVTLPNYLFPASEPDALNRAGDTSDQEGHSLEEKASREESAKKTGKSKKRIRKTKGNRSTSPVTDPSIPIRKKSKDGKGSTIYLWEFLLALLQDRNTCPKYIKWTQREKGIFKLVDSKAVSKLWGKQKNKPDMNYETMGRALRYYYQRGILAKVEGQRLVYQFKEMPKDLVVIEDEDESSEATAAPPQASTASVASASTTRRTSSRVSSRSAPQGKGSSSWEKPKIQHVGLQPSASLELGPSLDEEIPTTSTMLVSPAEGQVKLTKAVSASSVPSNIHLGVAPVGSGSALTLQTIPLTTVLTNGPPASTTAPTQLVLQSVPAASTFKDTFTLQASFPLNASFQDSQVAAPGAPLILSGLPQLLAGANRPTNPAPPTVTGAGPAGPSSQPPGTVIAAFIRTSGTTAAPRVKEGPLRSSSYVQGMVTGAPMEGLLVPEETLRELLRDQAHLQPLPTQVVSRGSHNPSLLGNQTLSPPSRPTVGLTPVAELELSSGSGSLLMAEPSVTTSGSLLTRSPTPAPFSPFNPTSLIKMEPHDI
Sequence of ELF1 (P32519 whole entry): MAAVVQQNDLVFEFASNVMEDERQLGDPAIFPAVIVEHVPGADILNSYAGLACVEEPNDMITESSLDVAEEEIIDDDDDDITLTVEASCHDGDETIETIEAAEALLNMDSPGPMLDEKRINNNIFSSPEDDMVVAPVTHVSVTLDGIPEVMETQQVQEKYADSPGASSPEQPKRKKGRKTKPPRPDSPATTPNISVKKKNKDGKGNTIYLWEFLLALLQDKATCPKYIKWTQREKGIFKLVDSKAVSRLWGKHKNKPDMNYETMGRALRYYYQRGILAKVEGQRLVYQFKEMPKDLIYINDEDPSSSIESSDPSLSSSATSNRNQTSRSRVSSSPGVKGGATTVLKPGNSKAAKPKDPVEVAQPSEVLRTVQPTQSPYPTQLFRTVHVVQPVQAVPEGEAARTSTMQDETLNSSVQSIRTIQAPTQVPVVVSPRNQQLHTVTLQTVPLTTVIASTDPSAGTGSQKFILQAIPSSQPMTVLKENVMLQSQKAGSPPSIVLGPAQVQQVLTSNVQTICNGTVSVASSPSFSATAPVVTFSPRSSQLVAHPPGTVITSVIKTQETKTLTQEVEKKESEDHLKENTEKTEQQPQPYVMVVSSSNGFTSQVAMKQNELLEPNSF
Sequence of ETV1 (P50549 whole entry): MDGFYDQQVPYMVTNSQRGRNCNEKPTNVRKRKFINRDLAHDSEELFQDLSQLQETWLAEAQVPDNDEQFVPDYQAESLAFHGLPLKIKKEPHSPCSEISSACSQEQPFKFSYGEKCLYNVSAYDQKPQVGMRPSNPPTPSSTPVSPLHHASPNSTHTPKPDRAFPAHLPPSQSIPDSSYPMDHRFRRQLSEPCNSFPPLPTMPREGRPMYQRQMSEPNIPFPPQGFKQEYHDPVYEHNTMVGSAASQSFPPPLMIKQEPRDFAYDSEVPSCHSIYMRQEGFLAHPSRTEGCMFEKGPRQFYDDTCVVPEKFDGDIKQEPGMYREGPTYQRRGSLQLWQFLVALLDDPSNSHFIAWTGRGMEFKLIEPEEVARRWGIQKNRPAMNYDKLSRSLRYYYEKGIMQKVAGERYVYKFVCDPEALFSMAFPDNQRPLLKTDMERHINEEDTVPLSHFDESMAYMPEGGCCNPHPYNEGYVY
Sequence of SPIB (Q01892 whole entry): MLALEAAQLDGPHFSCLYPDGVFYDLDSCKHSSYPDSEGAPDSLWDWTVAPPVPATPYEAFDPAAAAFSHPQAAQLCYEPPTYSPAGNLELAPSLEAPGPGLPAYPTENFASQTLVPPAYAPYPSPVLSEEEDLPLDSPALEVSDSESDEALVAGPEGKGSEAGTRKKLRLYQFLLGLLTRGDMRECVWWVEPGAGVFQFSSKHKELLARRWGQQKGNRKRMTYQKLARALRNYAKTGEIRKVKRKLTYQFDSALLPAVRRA
Sequence of CRX (O43186 whole entry): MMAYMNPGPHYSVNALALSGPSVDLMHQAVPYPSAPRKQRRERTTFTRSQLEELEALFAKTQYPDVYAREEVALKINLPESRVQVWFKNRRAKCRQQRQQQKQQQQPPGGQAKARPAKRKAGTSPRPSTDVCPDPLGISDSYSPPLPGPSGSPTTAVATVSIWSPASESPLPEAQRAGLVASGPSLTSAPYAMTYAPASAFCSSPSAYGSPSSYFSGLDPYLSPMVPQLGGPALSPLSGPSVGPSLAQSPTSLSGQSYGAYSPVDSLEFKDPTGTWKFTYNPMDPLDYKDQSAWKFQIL

For TCCTCT, the binding signal with FLI1 was 1.58 fold enrichment (6-mer frequency, TF over GST control); with ELK1, 1.57 fold enrichment (6-mer frequency, TF over GST control); with GABPA, 1.57 fold enrichment (6-mer frequency, TF over GST control); with ERG, 1.7 fold enrichment (6-mer frequency, TF over GST control); with ELF1, 1.64 fold enrichment (6-mer frequency, TF over GST control); with EHF, 1.7 fold enrichment (6-mer frequency, TF over GST control). The binding signal in the assay with SPI1 was 2.95 fold enrichment (6-mer frequency, TF over GST control); with SPIB, 1.72 fold enrichment (6-mer frequency, TF over GST control); with ELK3 it was 1.6 fold enrichment (6-mer frequency, TF over GST control); with FEV it was 1.63 fold enrichment (6-mer frequency, TF over GST control); with ETV5, 1.64 fold enrichment (6-mer frequency, TF over GST control); with HSF1, 1.51 fold enrichment (6-mer frequency, TF over GST control). For the same sequence, the binding signal with SPIC was 1.67 fold enrichment (6-mer frequency, TF over GST control); with ELF4 it was 1.69 fold enrichment (6-mer frequency, TF over GST control); with ELK4 it was 1.53 fold enrichment (6-mer frequency, TF over GST control); with ETV2, 1.68 fold enrichment (6-mer frequency, TF over GST control); with ELF3, 1.66 fold enrichment (6-mer frequency, TF over GST control); with CRX it was 1.79 fold enrichment (6-mer frequency, TF over GST control). Besides, the binding signal with ETV1 is 1.74 fold enrichment (6-mer frequency, TF over GST control).

For the origin of these results see paper PMC7862700, “An all-to-all approach to the identification of sequence-specific readers for epigenetic DNA modifications on cytosine”.
